Structures are written as SMILES. Activity calls are given as the source filed them. The calls were made as follows: active = hit-call score of the fitted dose curve at least 0.9, where 1 is the maximum; inactive = score below 0.9.

CYP2C9, CYP2C9 (gene 1559), sequence (P11712 whole entry, looked up): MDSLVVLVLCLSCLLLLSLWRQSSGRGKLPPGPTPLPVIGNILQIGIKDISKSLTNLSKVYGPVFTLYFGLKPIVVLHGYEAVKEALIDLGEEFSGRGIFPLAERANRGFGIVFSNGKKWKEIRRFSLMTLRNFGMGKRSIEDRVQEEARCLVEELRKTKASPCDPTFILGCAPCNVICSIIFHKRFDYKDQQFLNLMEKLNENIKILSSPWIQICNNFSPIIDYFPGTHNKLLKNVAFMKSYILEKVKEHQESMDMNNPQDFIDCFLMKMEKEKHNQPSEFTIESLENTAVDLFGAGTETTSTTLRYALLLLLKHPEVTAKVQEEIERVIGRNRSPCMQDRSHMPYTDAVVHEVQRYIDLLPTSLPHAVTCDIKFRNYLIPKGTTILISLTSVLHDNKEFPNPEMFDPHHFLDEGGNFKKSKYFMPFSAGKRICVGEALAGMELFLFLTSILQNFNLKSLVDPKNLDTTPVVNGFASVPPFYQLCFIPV

This experiment has as its target CYP2C9, CYP2C9 (gene 1559) (UniProt P11712). The experiment can be described thus: ERF_FR_ADME_hCYP2C9: Eurofins (ERF) CYP450-related Enzyme Activity (ADME) Assay for CYP2C9. The procedure:
ERF_FR_ADME_hCYP2C9 is a biochemical, single-readout assay that uses extracted gene-proteins in a cell-free assay. Measurements were taken 0.66 hour after chemical dosing in a 96-well plate. See CYP2C9 inhibition (recombinant, MFC substrate).ERF_FR_ADME_hCYP2C9 is an assay component calculated from the ERF_FR_ADME_hCYP2C9 assay. It is designed to measure enzyme activity using a type of enzyme reporter as detected by fluorescence intensity of HFC with fluorimetry technology.Data from the assay component ERF_FR_ADME_hCYP2C9 was analyzed at the assay endpoint, ERF_FR_ADME_hCYP2C9, in the positive analysis fitting direction relative to acetonitrile as the negative control and baseline of activity. Using a type of enzyme reporter, loss-of-signal activity can be used to understand changes in enzymatic activity as they relate to gene CYP2C9. To generalize the intended target to other relatable targets, this assay endpoint is annotated to the cyp intended target family, where the subfamily is steroidogenesis-related.
Human cells are incubated for 15 minutes at 37C with Diclofenac as substrate and Sulfaphenazole as control inhibitor. Test Sample Requirements: Minimum for 1) Screen: 25 ul of 10 mM stock -OR- 1 mg (pre-weighed) for 10 uM final testing. 2) Dose Response: 60 ul of 10 mM stock -OR- 1 mg (pre-weighed). […]
The term AC50 denotes the midpoint of the concentration-response curve, whichever way the signal moves. Turning to `O=C(/C=C/c1ccc(O)cc1)CC(=O)/C=C/c1ccc(O)cc1`, the AC50 was 0.502 µM (active).
